# Among all 1,800 compounds or so, about 410 (23%) were called active. The rule behind the calls is not given here. These entries were drawn from the full list. Entries with a potency or affinity are not part of this list.
# Test: Vero cell cytotoxicity, cytotoxicity control for flavivirus capping enzyme inhibitors (AID 588742)
# Conditions: Vero cells viability, cytotoxicity counter-screen; series mostly up to 40 µM
row,SMILES,outcome
1,C=CCN=C1N[C@@H](c2cccc(C(F)(F)F)c2)C(C(=O)OC)=C(C)N1CC,inactive
2,Cc1c(OC(=O)c2ccc([N+](=O)[O-])cc2)c2c(c[n+]1C)COC(C)(C)OC2,inactive
3,CCOC(=O)c1cc(-c2ccc(/C=C3/C(=O)NC(=O)C(C#N)=C3C)o2)ccc1Cl,inactive
4,CCC(c1ccccc1)C(CC)c1cc(O)c(O)c(O)c1 (stereo not drawn),inactive
5,N#CC1=C(N)C2=C(N3CCCCC3)CCCC2C1(C#N)C#N (stereo not drawn),inactive
6,COc1ccc(C2Nc3cccc4cccc(c34)N2)cc1,inactive
7,COc1ccc(-c2cc(-c3ccc(Cl)cc3)c(C#N)c(SCC(=O)O)n2)cc1,inactive
8,CCOC(=O)/C(C#N)=C/c1c(N2CCN(CC)CC2)nc2c(C)cccn2c1=O,inactive
9,COc1ccccc1N(O)C1CC(=O)N(c2ccc(F)cc2)C1=O (stereo not drawn),inactive
10,CC(=O)N(C1=C(Cl)C(=O)c2ccccc2C1=O)c1ccc(C(=O)O)cc1,inactive
11,O=S(c1ccccc1O)S(=O)c1ccccc1O (stereo not drawn),inactive
12,Cc1cc(=O)n(CCc2ccccc2)c(O)c1C#N,inactive
13,CC1CC2=C(NC(=S)NC2c2ccccc2F)/C(=C/c2ccccc2F)C1 (stereo not drawn),inactive
14,COc1ccc(N2C(=O)C(Cl)=C(N3CCOCC3)C2=O)cc1,inactive
15,O=C1N=c2ccc(Br)cc2=C1c1sc(=S)n(NS(=O)(=O)c2ccccc2)c1O,inactive
16,COC(=O)CN(c1ccccc1C)S(C)(=O)=O,inactive
17,COc1cccc(/C=C2\SC(=S)N(C(Cc3ccccc3)C(=O)O)C2=O)c1 (stereo not drawn),inactive
18,COc1ccc(-c2csc(NC(=O)CSc3nc(C)nc4sc(C(=O)O)c(C)c34)n2)cc1,inactive
19,Oc1ccc(/C=N/NC(=S)Nc2cccnc2)c(O)c1O,inactive
20,CCSc1ncc(Cl)c(C(=O)N(Cc2ccc(N(C)C)cc2)C2CCS(=O)(=O)C2)n1 (stereo not drawn),inactive
21,CCN(CCO)c1ccc(NC(=S)Nc2cccc(S(=O)(=O)N(C)C)c2)cc1,inactive
22,COc1ccc(NC(=S)NNc2ccc(S(=O)(=O)Nc3ccccc3C(=O)O)cc2[N+](=O)[O-])cc1,inactive
23,O=C1c2ccccc2C(=O)N1OS(=O)(=O)c1ccc(F)cc1,inactive
24,CC(C)=CCC1=C(OCC(=O)O)C(=O)c2ccccc2C1=O,inactive
25,CN(C)NC(=S)Nc1ccc2nc(-c3ccccn3)c(-c3ccccn3)nc2c1,inactive

row,SMILES,outcome
1,CC(C)c1ccc(S(=O)(=O)/N=C2\C=C(NS(=O)(=O)c3ccccc3)C(=O)c3ccccc32)cc1,inactive
2,CC(C)c1ccc(S(=O)(=O)c2n[nH]n3c2nc(=O)c2ccccc23)cc1,inactive
3,Cc1ccc(C(C2C(=O)CC(C)(C)CC2=O)C2C(=O)CC(C)(C)CC2=O)s1,inactive
4,CC1=NN(c2ccc(C(=O)O)cc2)C(=O)/C1=C/c1ccc(-c2ccccc2F)o1,inactive
5,CC1=NN(c2ccc(Cl)c(C(=O)O)c2)C(=O)/C1=C\c1ccc(-c2ccc(C(=O)O)cc2)o1,inactive
6,COc1ccc(N2C(=NC(=O)CCCc3ccccc3)SC3CS(=O)(=O)CC32)cc1 (stereo not drawn),inactive
7,O=C1C(=Cc2cccn2-c2ccc(O)cc2)C(=O)c2ccccc21,inactive
8,O=C1NC(=S)NC1=Cc1ccco1,inactive
9,COC(=O)c1c(Cl)c2n3ccccc3c(C)c(-c3ccccc3)c-2c1C(=O)OC,inactive
10,COc1ccc(C(C2C(=O)CC(C)(C)CC2=O)C2C(=O)CC(C)(C)CC2=O)cc1CO,inactive
11,Cc1ccc(CCCNC(=O)C2CCC(=O)N(Cc3cccc(F)c3)C2)cc1 (stereo not drawn),inactive
12,CC(C)(C)OC(=O)N1CCN(C(=O)c2ncn(Cc3ccccc3)c2C(=O)N2CCN(C(=O)OC(C)(C)C)CC2)CC1,inactive
13,CC1(C(=O)NNC(=O)c2ccc([N+](=O)[O-])cc2)CC1(Br)Br (stereo not drawn),inactive
14,CCC(=O)NC(c1ccco1)c1cc(Cl)c2ccccc2c1O (stereo not drawn),inactive
15,CC(=O)NC(c1ccco1)c1cc(Cl)c2ccccc2c1O (stereo not drawn),inactive
16,COc1ccc(NC(=O)c2ccccn2)cc1OC,inactive
17,O=C(O)COc1ccccc1C(Nc1ccccn1)c1cc(Cl)c2cccnc2c1O (stereo not drawn),inactive
18,C=CCS/C(N)=N\N=C\c1cc(Br)cc([N+](=O)[O-])c1O,inactive
19,COc1cccc(CNC(=O)CCc2nnc3ccc(NCCCN4CCCC4=O)nn23)c1,inactive
20,CCOC(=O)C1Nc2ccccc2C2C(O)C(O)CC12 (stereo not drawn),inactive
21,COC1C=COC2(C)Oc3c(C)c(O)c4c(O)c(c(CN5CCN(C)CC5)c(O)c4c3C2=O)NC(=O)C(C)=CC=CC(C)C(O)C(C)C(O)C(C)C(OC(C)=O)C1C (stereo not drawn),inactive
22,O=C(C1=C(O)C(=O)N(Cc2ccco2)C1c1cccnc1)c1cc2ccccc2o1 (stereo not drawn),inactive
23,O=C(O)CN1C(=O)/C(=C\c2cccc(OCc3ccccc3F)c2)SC1=S,inactive
24,COc1cc(NC(=O)CSc2ncnc3sc4c(c23)CCC(C)C4)c(C(=O)O)cc1OC (stereo not drawn),inactive
25,CCOC(=O)c1ccc2c(c1)n(CCO)c(C)[n+]2CC,inactive

row,SMILES,outcome
1,Cc1cccc2cc(C#N)c(N3CCC(O)CC3)nc12,inactive
2,COc1cccc(N2C(=O)CC(Nc3ccc(N4CCOCC4)cc3)C2=O)c1 (stereo not drawn),inactive
3,Cc1cc(C(C2C(=O)CC(C)(C)CC2=O)C2C(=O)CC(C)(C)CC2=O)cc(C)c1OC(F)F,inactive
4,O=C(/C=C/c1ccccc1)n1cnnc1SC/C=C/c1ccccc1,inactive
5,O=C(O)c1cc(NCc2ccc(F)cc2)ccc1N1CCOCC1,inactive
6,COC(=O)CCC(=O)OC1(C)C(=O)C2=CN(C3CC3)C(c3ccc(OC)cc3)=CC2=C(Br)C1=O (stereo not drawn),inactive
7,Cc1ccc(N2C(=O)C(Cl)=C(N3CCOCC3)C2=O)cc1Cl,inactive
8,CCOc1cc(C(c2c(C)[nH][nH]c2=O)c2c(C)[nH][nH]c2=O)cc([N+](=O)[O-])c1O,inactive
9,O=C(O)c1cc([N+](=O)[O-])c(Sc2nc3ccccc3[nH]2)c([N+](=O)[O-])c1,inactive
10,O=[N+]([O-])c1cc2ccccc2c(O)c1O,inactive
11,Cc1ccc(C)c(N=Cc2cc3c(cc2[N+](=O)[O-])OCO3)c1,inactive
12,CCC1=NN2C(=N)/C(=C\c3ccc(OCc4cc(=O)n5nc(CC)sc5n4)c(OC)c3)C(=O)N=C2S1,inactive
13,Cc1c(C2CC(=O)N(c3ccccc3)C2=O)[nH]n(-c2ccccc2)c1=O (stereo not drawn),inactive
14,O=C(O)CCc1ccc(-c2ccc(Br)cc2)n1-c1ccc(O)cc1,inactive
15,CCCOc1cccc(C2C(C(=O)c3cc4ccccc4o3)=C(O)C(=O)N2c2cc(C)on2)c1 (stereo not drawn),inactive
16,O=c1c2ccccc2nc2ccc(NCc3ccco3)nn12,inactive
17,CCOc1cc(/C=N/Nc2ccc(S(=O)(=O)Nc3ccccc3C(=O)O)cc2[N+](=O)[O-])cc(Cl)c1O,inactive
18,Cc1nn(-c2ccccc2)c(Cl)c1/C=N/Nc1ccc(S(=O)(=O)Nc2ccccc2C(=O)O)cc1[N+](=O)[O-],inactive
19,C=CCOc1cccc(C2C(C(=O)c3ccc(C)o3)=C(O)C(=O)N2c2nccs2)c1 (stereo not drawn),inactive
20,O=C1C(C=NCc2ccco2)=C(O)c2ccccc21,inactive
21,CC(C(=O)O)N1C(=O)/C(=C/C=C/c2ccco2)SC1=S (stereo not drawn),inactive
22,CC(C)C(C(=O)O)N1C(=O)/C(=C/C=C/c2ccco2)SC1=S (stereo not drawn),inactive
23,Cc1ccc(S(=O)(=O)NN/C(=N/S(=O)(=O)c2ccccc2)c2ccccc2)cc1,inactive
24,Cc1nn(-c2ccccc2)c2c1C(c1ccncc1)C(C#N)=C(N)O2 (stereo not drawn),inactive
25,Cn1nc([N+](=O)[O-])c(C(C#N)c2nc3ccccc3n2C)c(Cl)c1=O (stereo not drawn),inactive

row,SMILES,outcome
1,CCn1nc([N+](=O)[O-])c(C(C#N)c2nc3ccccc3n2C)c(Cl)c1=O (stereo not drawn),inactive
2,COC(=O)c1ccccc1N/C=C1\CCc2c(c(C)nn2-c2ccccn2)C1=O,inactive
3,CCc1sc(/C=C(/C#N)C(N)=S)cc1[N+](=O)[O-],inactive
4,Cc1ccc(-n2nc(C)c3c2OC(N)=C(C#N)C3c2ccco2)cc1 (stereo not drawn),inactive
5,CCSc1nnc(NC(=O)c2nc(S(=O)(=O)Cc3ccc(F)cc3)ncc2Cl)s1,inactive
6,CCOC(=O)c1c(-c2ccc(-c3ccccc3)cc2)csc1NC(=O)C1C2CCC(O2)C1C(=O)O (stereo not drawn),inactive
7,Cc1noc(C)c1C(=O)Nc1ccc(N(C)C)cc1,inactive
8,CCC(=O)OC1(C)C(=O)C=C2C=C(C3CC3)OC=C2C1=O (stereo not drawn),inactive
9,COc1ccc(/C=N/NC(=O)c2nnn(-c3nonc3N)c2CN(C)C2CCCCC2)cc1,inactive
10,C#CCOc1c(Cl)cc(/C=C2/C(=O)ON=C2C)cc1OCC,inactive
11,COc1cc(/C=C2\S/C(=N/S(=O)(=O)Cc3ccccc3)NC2=O)c([N+](=O)[O-])cc1OC,inactive
12,COc1ccc(S(=O)(=O)Nc2c(O)ccc3ccccc23)cc1OC,inactive
13,NC(=S)n1[nH]c(-c2ccc([N+](=O)[O-])cc2)c(N=Nc2ccccc2[N+](=O)[O-])c1=O,inactive
14,CN1C(=O)/C(=C/c2ccc(C(=O)Nc3ccc(O)cc3C(=O)O)cc2)SC1=S,inactive
15,Cc1cccc(C)c1NC(=S)NC(=O)c1ccc(Br)o1,inactive
16,CS(=O)(=O)c1ncc(Cl)c(C(=O)Nc2ccc(N3CCOCC3)cc2)n1,inactive
17,CCC(CO)Oc1cc(NCc2cccc(C)c2)c2ncn(C(C)C)c2c1 (stereo not drawn),inactive
18,CC1(C)CC(=O)C2=C(C1)c1c(ccc3ccccc13)NC2c1cc([N+](=O)[O-])cc([N+](=O)[O-])c1O (stereo not drawn),inactive
19,N=C1/C(=C\c2ccc(OC(=O)c3ccccc3Cl)cc2)C(=O)N=C2SC(N3CCOCC3)=NN12,inactive
20,Nc1nc(C2C(=O)CCCC2=O)cs1,inactive
21,O=C(Nc1c(F)c(F)c(F)c(F)c1F)NC1CCCCC1,inactive
22,O=C(O)c1ccccc1N=Nc1c(O)[nH]c2ccc([N+](=O)[O-])cc12,inactive
23,CC(C)c1ccc(N2C(=O)C(Cl)=C(N3CCOCC3)C2=O)cc1,inactive

# Reference: PubChem BioAssay AID588742 (Southern Research Specialized Biocontainment Screening …, 2011)
